“And” between values parts separate entries of the source, which are not always exact repeats. Equal entries are not always repeated. Results filed as inconclusive are left out. The source made the active and inactive calls. Unless noted, the call rests on the fitted dose curve; in most records, active means well fitted curve in the direction sought with a large enough effect; inconclusive means small, poorly fitted or top-dose-only effect, or another doubt; inactive means no such curve, though single readings can be large; an effect the other way counts as inactive or inconclusive. *1 amine or outer side, *2 acyl side, *3 side chain or, on linkers, in order; H or OH if unused. Where a SMILES comes first, the peptide text is derived from it. [ ]: non-standard residue; d: D form. X7 = O=C([C@@H](CC(O)CCl)O[*:1])[*:2]; aIle = CC[C@@H](C)[C@H](N)C(=O)O; NMeV = CN[C@H](C(=O)O)C(C)C; NMeA = CN[C@@H](C)C(=O)O; βAla = NCCC(=O)O
Experiments:
[1] = tested on: Zika virus NS2B-NS3 protease (unlinked complex); assay: Primary screen GU Rhodamine qHTS for Zika virus inhibitors: Unlinked NS2B-NS3 protease assay (AID 1347159); further: nearly all actives have a fitted effect of over 60% in size; further: potency means the concentration at half of the fitted maximal effect; on activity change, negative = inhibition: on the % scale 0 is the no-effect control and ±100 the full control effect
Procedure, shortened: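 Unlinked NS2B/NS3, 25 nM; Rhod110 peptide, 1.5 microM; compounds, up to 114 microM. Reaction run 15 min at RT in 10 mM Tris-HCl pH 8.0, 0.01% Tween 20; kinetic fluorescence change fitted with a 4-parameter Hill model.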

[2] = tested on: Zika virus NS2B-NS3 protease (linked construct); assay: Primary screen NINDS Rhodamine qHTS for Zika virus inhibitors (AID 1347160); further: nearly all actives have a fitted effect of over 55% in size; on activity change, negative = inhibition: on the % scale 0 is the no-effect control and ±100 the full control effect
Procedure, shortened: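 Single-chain NS2B-NS3 protease, 25 nM, pH 8.0; compounds preincubated 15 min. Activity: Rhodamine110 release from 1.5 microM substrate over 15 min, room temperature, data fitted to 4-parameter Hill.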

[3] = target: Calcium and integrin-binding protein 1 (Homo sapiens) (UniProt Q99828); assay: Primary qHTS for Identification of Calcium Integrin Binding Protein 1 (CIB1) Competitor (AID 1508620);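 further: GST tagged CIB1 binding a fluorescein labelled alphaIIb integrin peptide tracer; top concentration of the series differs between compounds; on the % scale 0 is the no-effect control and ±100 the full control effect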
Procedure, shortened: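 CIB1-GST (1 uM final) and compound incubated 15 min at room temperature before adding FITC-alphaIIb peptide tracer (100 nM final). Competition for binding read by fluorescence polarization (ex 480, em 540) after another 15 min at room temperature.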

[4] = Primary fluorescence-based thiol-reactive (MSTI) qHTS assay for identification of artifact compounds. (AID 1845221); further: nearly all actives have a fitted effect of over 65% in size; further: potency means the concentration at half of the fitted maximal effect;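 on activity change, negative = thiol reactive: thiol-reactive compounds lower the probe fluorescence signal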
Procedure, shortened: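 In PBS pH 7.4 with 2% DMSO, each compound met 4 uM MSTI for one hour at ambient temperature, shielded from light, before fluorescence detection.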

CAOV3 = assay: Primary qHTS to identify gynecologic anti-cancer compounds using libraries of approved drugs and bioactive compounds (AID 1345084); conditions: Gynecologic cancer cell panel viability, ATPlite luminescence, 48 h; series mostly up to 57.5 µM; further: nearly all actives have a fitted effect of over 55% in size; further: potency means the concentration at half of the fitted maximal effect; on activity change, negative = cytotoxicity: on the % scale 0 is the no-effect control and ±100 the full control effect
Procedure, shortened: (§1)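 Five-concentration response, 48 h; readout is ATP-driven luciferase luminescence.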

JEG-3 = assay: as above; conditions: Gynecologic cancer cell panel viability, ATPlite luminescence, 48 h; series mostly up to 57.5 µM
Procedure, shortened: as §1

[5] = target: Cytochrome P450 2D6 (Homo sapiens) (UniProt P10635); assay: Cytochrome P450 family 2 subfamily D member 6 (CYP2D6) small molecule antagonists: luciferase biochemical (cell-free) qHTS assay (AID 1645840; active means well fitted curve in the direction sought with a large enough effect in the repeat runs; an effect the other way counts as inactive or inconclusive; further: on the % scale 0 is the no-effect control and ±100 the full control effect; nearly all actives have a fitted effect of over 55% in size)
Procedure, shortened: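 P450-Glo CYP2D6 system: proluciferin substrate converted by enzyme to luciferin, read by luminescence proportional to activity. Enzyme-substrate mix with compound 10 min at room temperature, then NADPH regeneration 1 h before detection reagent.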

[6] = target: Cytochrome P450 2C9 (Homo sapiens) (UniProt P11712); assay: Cytochrome P450 family 2 subfamily C member 9 (CYP2C9) small molecule antagonists: luciferase biochemical (cell-free) qHTS assay (AID 1645842; active means well fitted curve in the direction sought with a large enough effect in the repeat runs; an effect the other way counts as inactive or inconclusive; further: nearly all actives have a fitted effect of over 55% in size; further: potency means the concentration at half of the fitted maximal effect)
Procedure, shortened: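 P450-Glo CYP2C9 system: proluciferin substrate with enzyme in mix containing 0.4% BSA, 10 min at room temperature, then NADPH regeneration solution added and incubated 1 h at 37C. Detection reagent stopped reaction; luminescence read after 20 min as RLU.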

CRL-7250 = normal cell line; assay: qHTS assay to identify novel small-molecules to repurpose for Merkel cell carcinoma treatment (AID 1296009); conditions: MCC and control cell lines, CellTiter-Glo viability, 72 h; series mostly up to 92 µM; further: nearly all actives have a fitted effect of over 60% in size
Procedure, shortened: (§2)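 Cell viability measured by CellTiter-Glo following 72 hr compound treatment at 37 degree celsius, with NPC and MIPE libraries tested in 8- and 11-point concentration series.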

[7] = P-glycoprotein substrates identified in KB-3-1 adenocarcinoma cell line, qHTS therapeutic library screen (AID 1346986); further: nearly all actives have a fitted effect of over 60% in size
Procedure, shortened: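 Dose-response cytotoxicity, KB-3-1 vs P-gp-high KB-8-5-11, no colchicine in assay medium. Read: CellTiter-Glo at 72 h.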

[8] = Primary redox qHTS assay for identification of artifact compounds. (AID 1845223);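 further: 0% = DMSO and 100% = reference compound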
Procedure, shortened: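 Redox-cycling detection via DTT (250 uM final) oxidation coupled to Amplex Red (25 uM)/HRP (250 mU/mL) in HBSS. 15 min preincubation plus 30 min after DTT, room temperature. Ex/Em 525/598 nm; 4-parameter Hill fit against DMSO and 10 uM DA3003.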

HACAT = assay: qHTS assay to identify novel small-molecules to repurpose for Merkel cell carcinoma treatment (AID 1296009); conditions: MCC and control cell lines, CellTiter-Glo viability, 72 h; at 44.8 µM (top of the series) unless noted; further: nearly all actives have a fitted effect of over 60% in size
Procedure, shortened: as §2

SKOV3 = assay: Primary qHTS to identify gynecologic anti-cancer compounds using libraries of approved drugs and bioactive compounds (AID 1345084); conditions: Gynecologic cancer cell panel viability, ATPlite luminescence, 48 h; series mostly up to 57.5 µM; further: nearly all actives have a fitted effect of over 55% in size; further: potency means the concentration at half of the fitted maximal effect
Procedure, shortened: as §1

[9] = Cytotoxicity counterscreen for inhibitors of SARS-CoV-2 cell entry (AID 1645845; calls by dose curve; further: on the % scale 0 is the no-effect control and ±100 the full control effect; nearly all actives have a fitted effect of over 50% in size)
Procedure, shortened: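 ATP-content luminescence (ATPLite 1step, 15 min RT) read after 48 h compound exposure of Expi293F cells stably expressing human ACE2; normalized to cells-only wells and media-only wells.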

[10] = qHTS drug screen for cell cycle checkpoint inhibitors in PARPi-resistant BRCA-mutant ovarian cancer cell lines. (AID 1963452; calls by dose curve); conditions: PEO1/OlaR viability, CellTiter-Glo luminescence, 96 h, stronger effect = lower value
Procedure, shortened: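 PEO1, PEO4 and PEO1/OlaR ovarian cancer cells, 600 per well, exposed 96 h at 37C to a dilution series. Viability read by CellTiter-Glo luminescence, normalized to DMSO and empty wells; activity summarized as Z-AUC.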

KB-3-1 = assay: Cytotoxic Profiling of Annotated Libraries Using Quantitative High-Throughput Screening (AID 1296008); conditions: Five cell lines viability, CellTiter-Glo ATP luminescence, 48-72 h; max response: stronger effect = lower value; further: nearly all actives have a fitted effect of over 60% in size; further: potency means the concentration at half of the fitted maximal effect
Procedure, shortened: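 Cytotoxicity was measured as CellTiter-Glo ATP luminescence, read after 10 min at room temperature. Compound treatment of the cells lasted 48 or 72 hr at 37 degrees Celsius in a qHTS format.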

Cytochrome P450 2D6 (Homo sapiens), sequence (P10635 whole entry, looked up): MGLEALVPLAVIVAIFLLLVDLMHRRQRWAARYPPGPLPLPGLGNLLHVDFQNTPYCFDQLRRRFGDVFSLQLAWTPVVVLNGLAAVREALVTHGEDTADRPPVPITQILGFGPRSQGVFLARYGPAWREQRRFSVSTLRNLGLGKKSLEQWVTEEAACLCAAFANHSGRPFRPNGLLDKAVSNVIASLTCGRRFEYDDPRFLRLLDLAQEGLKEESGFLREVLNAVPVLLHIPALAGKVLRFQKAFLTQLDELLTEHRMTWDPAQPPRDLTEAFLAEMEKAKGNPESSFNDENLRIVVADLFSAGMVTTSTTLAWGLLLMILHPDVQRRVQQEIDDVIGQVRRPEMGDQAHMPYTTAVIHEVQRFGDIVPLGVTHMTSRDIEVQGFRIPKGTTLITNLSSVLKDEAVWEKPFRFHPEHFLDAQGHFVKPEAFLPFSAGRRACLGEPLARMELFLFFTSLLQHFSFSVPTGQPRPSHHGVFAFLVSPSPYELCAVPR
Cytochrome P450 2C9 (Homo sapiens), sequence (P11712 whole entry, looked up): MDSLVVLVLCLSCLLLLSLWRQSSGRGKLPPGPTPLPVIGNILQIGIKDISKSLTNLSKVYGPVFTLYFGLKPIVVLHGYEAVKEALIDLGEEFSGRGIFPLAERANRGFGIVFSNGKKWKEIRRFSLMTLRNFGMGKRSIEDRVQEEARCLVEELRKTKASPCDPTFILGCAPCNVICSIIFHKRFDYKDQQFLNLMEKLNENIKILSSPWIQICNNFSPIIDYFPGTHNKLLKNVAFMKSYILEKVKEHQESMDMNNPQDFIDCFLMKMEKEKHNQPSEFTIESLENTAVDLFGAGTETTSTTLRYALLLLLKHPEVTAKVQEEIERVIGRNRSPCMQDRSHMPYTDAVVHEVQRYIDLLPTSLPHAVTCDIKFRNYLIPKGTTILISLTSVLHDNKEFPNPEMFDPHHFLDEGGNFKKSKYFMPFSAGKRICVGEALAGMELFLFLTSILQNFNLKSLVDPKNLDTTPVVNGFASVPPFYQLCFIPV
Calcium and integrin-binding protein 1 (Homo sapiens), sequence (Q99828 whole entry, looked up): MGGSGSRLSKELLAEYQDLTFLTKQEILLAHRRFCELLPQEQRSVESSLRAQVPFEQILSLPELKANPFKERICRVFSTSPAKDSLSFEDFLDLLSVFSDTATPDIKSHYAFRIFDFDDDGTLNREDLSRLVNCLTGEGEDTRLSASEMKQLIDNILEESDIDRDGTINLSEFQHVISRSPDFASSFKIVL

CC[C@@H](C)[C@@H]1NC(=O)[C@@H]2CCCN2C(=O)[C@@H](CC(O)CCl)OC(=O)CCNC(=O)[C@H](C)N(C)C(=O)[C@H](C(C)C)N(C)C1=O (some centres not stated) (cyclo([NMeA][βAla][X7]P[aIle][NMeV]))
inactive: Potency [1] | Potency [2] | Potency [3] | Potency [4] | Potency (JEG-3)
active: Potency (CAOV3) 3.16 µM

COC1C(O)C(C)OC(OC2C(CO)O[C@@H](O[C@@H]3CC4CCC5C(CC[C@]6(C)[C@@H](C7=CC(=O)OC7)CC[C@]56O)[C@@]4(C)[C@H](OC(C)=O)C3)C(O)C2O)C1O (some centres not stated)
inactive: Potency [1] | Potency [2] | Potency [3] | Potency [4]

CN1C2CCC1CC(OC(=O)N1Cc3ccccc3NC1=O)C2 (configuration not stated)
inactive: Potency [1] | Potency [2] | Potency [5] | Potency [6] | Potency [4] | Potency (CRL-7250) | Potency (CAOV3) | Potency (JEG-3)

CCC(C)(O)C1(C(=O)O)COC(=O)C1 (configuration not stated)
inactive: Potency [7] | Potency [3] | Potency [8] | outcome (HACAT) inactive [at 92 µM] | Potency (CAOV3) | Potency (JEG-3) | Potency (SKOV3)

C[C@H]1C/C=C/[C@H]2[C@@H]3O[C@]3(C)[C@@H](C)[C@H]3[C@H](Cc4ccccc4)NC(=O)[C@]32OC(=O)O/C=C/[C@@](C)(O)C1=O
inactive: Potency [1] | Potency [2] | Potency [3] | Potency [4]
active: Potency (SKOV3) 2 µM

CCC1=CC2CN3CCc4c([nH]c5ccccc45)[C@@](C(=O)OC)(C2)[C@@H]13
inactive: Potency [1] | Potency [2] | Potency [3] | Potency [8] | Potency (CAOV3) | Potency (JEG-3)

Cc1sc2c(c1C)C(c1ccc(Cl)cc1)=N[C@@H](CC(N)=O)c1nnc(C)n1-2
inactive: Potency [1] | Potency [3] | Potency [5] | Potency [6] | Potency [9] | Potency [8] | Z-AUC [10] -0.829 and -0.822 | Potency (JEG-3)
active: Potency (SKOV3) 0.891 µM
-1.13 and -0.593: Z-AUC ([10]; measured here: PEO4 Z-AUC)
-0.858 and -0.588: Z-AUC ([10]; measured here: PEO1 parental Z-AUC)

COc1cc(O)c2c(c1)/C=C/C[C@@H](O)[C@@H](O)C(=O)CCC[C@H](C)OC2=O
inactive: Potency [2] | Potency [3] | Potency [4] | Potency [8] | Potency (CAOV3) | Potency (JEG-3) | Potency (SKOV3)

CCC1NC(=O)C2C(Cl)C(Cl)CN2C(=O)C(CC)NC(=O)CC(c2ccccc2)NC(=O)C(CO)NC1=O (configuration not stated)
active: Potency [4] 2.32 µM
inactive: Potency [8] | outcome (HACAT) inactive [at 17.4 µM] | Potency (CAOV3) | Potency (JEG-3)

C=C1[C@@H](C)C2[C@H](Cc3ccccc3)NC(=O)[C@@]23C(/C=C/C[C@H](C)C[C@@](C)(O)/C=C/[C@@H]3OC(C)=O)[C@@H]1O (some centres not stated)
inactive: Potency [1] | Potency [2] | Potency [3] | Potency [4] | Potency [8] | Potency (CAOV3)

CC[C@H](C)[C@H](NC(=O)[C@H]1CCCCN1C)C(=O)N(COC(=O)CC(C)C)[C@H](C[C@@H](OC(C)=O)c1nc(C(=O)N[C@@H](Cc2ccc(O)cc2)C[C@H](C)C(=O)O)cs1)C(C)C
inactive: activity change, negative = inhibition [1] 9.2% [at 2.28 µM] | outcome [2] inactive [at 1.3 µM] | activity change, negative = inhibition [3] 1.44% [at 2.24 µM] | activity change, negative = thiol reactive [4] 28.3% [at 1.02 µM] | redox activity (% of DA3003) [8] -0.209% [at 1.02 µM] | activity change, negative = cytotoxicity (CAOV3) -2.04% [at 1.28 µM]

CN(C)[C@@H]1C(=O)C(C(N)=O)=C(O)[C@@]2(O)C(=O)C3=C(O)c4c(O)ccc(Cl)c4[C@@](C)(O)C3C[C@@H]12 (some centres not stated)
inactive: Potency [1] | Potency [2] | max response (KB-3-1) -13.4% | Potency (CAOV3) | Potency (JEG-3) | Potency (SKOV3)
active: Potency [4] 1.68 µM

CC(=O)O[C@H]1CC[C@@]2(CI)C(=CC[C@@H]3[C@@H]2CC[C@]2(C)C(=O)CC[C@@H]32)C1
inactive: Potency [1] | Potency [2] | Potency [3] | Potency [4] | Potency (CRL-7250) | outcome (HACAT) | Potency (CAOV3) | Potency (JEG-3) | Potency (SKOV3)

CCc1nn(C)c(C(=O)NCc2ccc(Oc3ccc(C)cc3)cc2)c1Cl
active: Potency [6] 5.35 µM
inactive: Potency [1] | Potency [2] | Potency [3] | Potency [4] | Potency (CAOV3) | Potency (JEG-3)

C[C@]12CC[C@H](O)C[C@H]1CC[C@@H]1[C@@H]2[C@H](O)C[C@]2(C)[C@@H](c3ccc(=O)oc3)CC[C@]12O
inactive: Potency [2] | Potency [3] | Potency [4] | Potency [8] | Potency (JEG-3)
active: Potency (KB-3-1) 0.0517 µM | Potency (CAOV3) 0.1 µM

CNc1ccc2oc(C[C@H]3O[C@@]4(CC[C@H]3C)O[C@H](C(C)C(=O)c3ccc[nH]3)[C@H](C)C[C@H]4C)nc2c1C(=O)O (some centres not stated)
active: Potency [1] 11.2 µM | Potency [4] 2.38 µM | Potency (CAOV3) 22.4 µM
inactive: Potency [2] | Potency [5]

CCC1C2CC3C4N(C)c5ccccc5C45CC(C2C5O)N3C1O (configuration not stated)
inactive: Potency [1] | Potency [8] | max response (KB-3-1) 6.75% | Potency (CAOV3) | Potency (JEG-3) | Potency (SKOV3)

CC1=CC2/C=C(\C)CCCC(O)/C=C/C(=O)OC23C(=O)NC(CC(C)C)C3C1C (configuration not stated)
inactive: Potency [7] | Potency [1] | Potency [2] | Potency [3] | Potency [4] | Potency [8] | Potency (CRL-7250) | Potency (CAOV3) | Potency (JEG-3) | Potency (SKOV3)
